In PubChem BioAssay one finds log fold change Tl+ flux data, which are given here for 17 molecules.

Structures are written as SMILES. Values without a mark were called inactive. Active and inactive are the calls of the source.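 Rule for the calls: active = thallium flux through the channel raised or lowered by more than 3 SD from vehicle-only wells, actives on both sides; inactive = the rest.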

Experiment in all cases: modulators of BK channel variants, profiling panel, selectivity assay, cell-based, U2OS BacMam, thallium flux, beta subunits (AID 1259406);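 note: initial slope of Thallos dye fluorescence rise after thallium is added; log ratio against the mean of 0.3% DMSO vehicle wells on the same plate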
The test system of assay [1] is F380Y/beta2Delta. To be noted: at 30 µM.
In assay [2] the test system is F380Y/beta4. To be noted: at 30 µM.
The target in assay [3] is Calcium-activated potassium channel subunit alpha-1 (Homo sapiens) + Leucine-rich repeat-containing protein 26 (Homo sapiens) (UniProt Q12791+Q2I0M4). Conditions: F380Y/Slo1WT/gamma1, at 30 µM.
Calcium-activated potassium channel subunit alpha-1 (Homo sapiens) + Leucine-rich repeat-containing protein 26 (Homo sapiens), sequence (Q2I0M4 whole entry, looked up, one chain of several): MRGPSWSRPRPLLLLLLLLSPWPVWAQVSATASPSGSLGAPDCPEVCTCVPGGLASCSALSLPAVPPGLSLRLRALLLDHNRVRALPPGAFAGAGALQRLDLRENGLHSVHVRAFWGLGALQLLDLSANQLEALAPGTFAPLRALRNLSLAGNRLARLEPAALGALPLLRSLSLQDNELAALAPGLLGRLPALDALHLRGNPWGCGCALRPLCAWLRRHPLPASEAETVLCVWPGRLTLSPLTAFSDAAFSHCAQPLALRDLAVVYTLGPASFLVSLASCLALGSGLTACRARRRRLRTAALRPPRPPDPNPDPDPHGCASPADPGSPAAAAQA
In assay [4] the test system is R275C. Conditions: at 30 µM.
Assay [5] relates to R275C/beta1. Conditions: at 30 µM.
Assay [6] relates to R275C/beta2Delta. To be noted: at 30 µM.
Assay [7] has as its system R275C/beta4. To be noted: at 30 µM.
For assay [8], the system named is R275C/Slo1WT/beta2. To be noted: at 30 µM.

For `COc1ccc(C(=O)NCc2ccc(OCCN(C)C)cc2)cc1OC`, the log fold change Tl+ flux in assay [1] was -0.0465; in assay [2], -0.0244; in assay [3], -0.0979 (active); in assay [4] it was -0.0872; in assay [5], -0.00904; in assay [6], -0.0505. Further, the results for the log fold change Tl+ flux in assay [7] and in assay [8] were 0.0059 and 0.00939, respectively.

Turning to `COc1ccccc1OCC(O)CN1CCN(CC(=O)Nc2c(C)cccc2C)CC1` (centres undefined), the log fold change Tl+ flux in assay [1] is 0.0304; in assay [2] it was -0.01; in assay [3], -0.0153; in assay [4] it was -0.0477; in assay [5], 0.0435; in assay [6], 0.00123. The log fold change Tl+ flux in assay [7] is 0.0205; in assay [8], 0.0142.

Consider `CCC(=O)O[C@]1(C(=O)SCF)[C@H](C)C[C@H]2[C@@H]3C[C@H](F)C4=CC(=O)C=C[C@]4(C)[C@@]3(F)[C@@H](O)C[C@@]21C`, for which the log fold change Tl+ flux in assay [1] is 0.0505; in assay [2] it was 0.0435; in assay [3], 0.0105; in assay [4] it was -0.00436; in assay [5], -0.000971; in assay [6] it was 0.027. Also, the log fold change Tl+ flux in assay [7] is 0.00493; in assay [8], 0.0478.

Regarding `O=C(NCCO[N+](=O)[O-])c1cccnc1`, the log fold change Tl+ flux is -0.00246 in assay [1]; 0.013 in assay [2]; 0.000443 in assay [3]; -0.059 in assay [4]; -0.0194 in assay [5]; 0.000208 in assay [6]. Also, the log fold change Tl+ flux was 0.0335 in assay [7] and -0.00283 in assay [8].

As for `CCOC(=O)C1=C(C)NC(C)=C(C(=O)OC)C1c1cccc(Cl)c1Cl` (centres undefined), the log fold change Tl+ flux is -0.162 (active) in assay [1]; -0.261 (active) in assay [2]; 0.00637 in assay [3]; -0.00728 in assay [4]; -0.0274 in assay [5]; 0.0156 in assay [6]. Also, the results for the log fold change Tl+ flux in assay [7] and in assay [8] were 0.114 and -0.0293, respectively.

For the molecule `O=C1c2cccc3c2[C@H](CCC3)CN1[C@@H]1CN2CCC1CC2`, the log fold change Tl+ flux in assay [1] was 0.0262; in assay [2], 0.0479; in assay [3], 0.0044; in assay [4] it was -0.0177; in assay [5], -0.00783; in assay [6], 0.00552. Also, the log fold change Tl+ flux in assay [7] is -0.0169; in assay [8], -0.0269.

In the case of `CN(C)CC[C@@H](c1ccc(Cl)cc1)c1ccccn1`, the log fold change Tl+ flux in assay [1] is 0.0413; in assay [2], 0.0471; in assay [3], -0.00445; in assay [4], -0.0353; in assay [5], 0.0461; in assay [6], 0.00905. Moreover, the log fold change Tl+ flux was 0.0349 in assay [7] and 0.0166 in assay [8].

In the case of `CC(Cc1ccccc1)(NC(=O)CN)c1ccccc1` (centres undefined), the log fold change Tl+ flux is 0.0679 in assay [1]; 0.0357 in assay [2]; -0.0139 in assay [3]; 0.0158 in assay [4]; 0.0479 in assay [5]; 0.036 in assay [6]. Besides, the values for the log fold change Tl+ flux in assay [7] and in assay [8] were 0.0184 and -0.037, respectively.

On to `CN(C)CCCSc1ccccc1NC(=O)/C=C/c1ccccc1`, for which the log fold change Tl+ flux in assay [1] is 0.0654; in assay [3] it was 0.0123; in assay [4], 0.063; in assay [5] it was 0.0477; in assay [6] it was 0.0394.

`CCN1CC(CCN2CCOCC2)C(c2ccccc2)(c2ccccc2)C1=O` (centres undefined): the log fold change Tl+ flux in assay [1] was -0.000818; in assay [2], 0.03; in assay [3], -0.0552; in assay [4] it was -0.0141; in assay [5], -0.00917; in assay [6], 0.0055. The values for the log fold change Tl+ flux in assay [7] and in assay [8] were 0.000738 and -0.0334, respectively.

Regarding `Cc1ncc([N+](=O)[O-])n1CC(O)CCl` (centres undefined), the log fold change Tl+ flux was -0.0158 in assay [1]; -0.0171 in assay [2]; -0.013 in assay [3]; 0.00346 in assay [4]; -0.0317 in assay [5]; -0.0154 in assay [6]. Further, the values for the log fold change Tl+ flux in assay [7] and in assay [8] were -0.0435 and -0.016, respectively.

On to `O=C(CCNNC(=O)c1ccncc1)NCc1ccccc1`, for which the log fold change Tl+ flux in assay [1] was -0.0162; in assay [2] it was 0.0308; in assay [3], 0.00963; in assay [4], -0.0947; in assay [5], -0.0338; in assay [6] it was 0.038. The log fold change Tl+ flux in assay [7] is 0.0195; in assay [8], 0.0406.

As to `CC1CCN(CCCC(=O)c2ccc(F)cc2)CC1`, the log fold change Tl+ flux in assay [1] is 0.0189; in assay [3], 0.000816; in assay [4] it was 0.0359; in assay [5] it was -0.0458; in assay [6], 0.0277.

Consider `CN(Cc1cnc2nc(N)nc(N)c2n1)c1ccc(C(=O)N[C@@H](CCC(=O)O)C(=O)O)cc1`, for which the log fold change Tl+ flux in assay [1] was -0.018; in assay [3], 0.0152; in assay [4] it was 0.0652; in assay [5], -0.0323; in assay [6], 0.0014.

As to `COc1cc(OC)c(C(=O)CCCN2CCCC2)c(OC)c1`, the log fold change Tl+ flux in assay [1] is -0.00493; in assay [2], -0.0142; in assay [3], 0.0079; in assay [4], 0.0465; in assay [5], 0.0151; in assay [6], 0.0392. Besides, the figures for the log fold change Tl+ flux in assay [7] and in assay [8] were 0.0301 and 0.0326, respectively.

Take `c1cnc(N2CCN(Cc3ccc4c(c3)OCO4)CC2)nc1`: the log fold change Tl+ flux in assay [1] is -0.0184; in assay [3], 0.0386; in assay [4], -0.0353; in assay [5], 0.0391; in assay [6], -0.006.

Regarding `CNS(=O)(=O)Cc1ccc2[nH]cc(CCN(C)C)c2c1`, the log fold change Tl+ flux in assay [1] was 0.0184; in assay [2], 0.00469; in assay [3], -0.0149; in assay [4], 0.0314; in assay [5], -0.0158; in assay [6] it was 0.00098. In addition, the log fold change Tl+ flux was -0.0449 in assay [7] and 0.0327 in assay [8].
